This is an account of results in PMC11006913.

Holding throughout (experiment): PBM; 200 nM protein, PBS
Conditions in all cases: dsDNA, one strand shown

Assay [1] has as its target NKX2-5 (Homo sapiens, UniProt P52952 125-210, R139K).
The target in assay [2] is HOXA2 (Homo sapiens, UniProt O43364 129-215, R185T).
For assay [3], the target named is HOXA2 (Homo sapiens, UniProt O43364 129-215, R185K).
The target in assay [4] is HOXA2 (Homo sapiens, UniProt O43364 129-215, Y150S).
Assay [5] deals with HOXA2 (Homo sapiens, UniProt O43364 129-215).
Sequence of HOXA2 (Homo sapiens, UniProt O43364 129-215) (O43364 129-215): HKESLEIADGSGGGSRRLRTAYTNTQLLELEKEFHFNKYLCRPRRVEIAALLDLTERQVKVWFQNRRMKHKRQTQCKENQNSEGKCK
For assay [6], the target named is NKX2-5 (Homo sapiens, UniProt P52952 125-210).
Sequence of NKX2-5 (Homo sapiens, UniProt P52952 125-210) (P52952 125-210): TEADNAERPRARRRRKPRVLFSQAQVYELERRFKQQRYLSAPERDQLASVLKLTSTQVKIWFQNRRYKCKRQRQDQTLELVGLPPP
The target in assay [7] is MSX2 (Homo sapiens, UniProt P35548 130-214, R199I).
Sequence of MSX2 (Homo sapiens, UniProt P35548 130-214, R199I) (P35548 130-214 R199I): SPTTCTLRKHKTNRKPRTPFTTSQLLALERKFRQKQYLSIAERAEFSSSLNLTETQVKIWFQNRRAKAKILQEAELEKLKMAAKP
Assay [8] addresses HOXD13 (Homo sapiens, UniProt P35453 263-343, T313R).
The target of assay [9] is HOXD13 (Homo sapiens, UniProt P35453 263-343).
Sequence of HOXD13 (Homo sapiens, UniProt P35453 263-343) (P35453 263-343): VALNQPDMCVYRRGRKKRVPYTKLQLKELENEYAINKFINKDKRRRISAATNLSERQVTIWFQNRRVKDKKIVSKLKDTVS
In assay [10] the target is MSX2 (Homo sapiens, UniProt P35548 130-214).
Sequence of MSX2 (Homo sapiens, UniProt P35548 130-214) (P35548 130-214): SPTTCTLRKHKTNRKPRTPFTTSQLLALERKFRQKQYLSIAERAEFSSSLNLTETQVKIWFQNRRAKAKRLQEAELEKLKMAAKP
Assay [11] deals with VAX1 (Homo sapiens, UniProt Q5SQQ9 86-172).
Sequence of VAX1 (Homo sapiens, UniProt Q5SQQ9 86-172) (Q5SQQ9 86-172): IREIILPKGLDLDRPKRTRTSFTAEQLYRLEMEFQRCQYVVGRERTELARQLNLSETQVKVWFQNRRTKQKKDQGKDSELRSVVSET
Assay [12] concerns the target HOXD13 (Homo sapiens, UniProt P35453 263-343, T313A).
In assay [13] the target is MSX2 (Homo sapiens, UniProt P35548 130-214, F161Y).
Sequence of MSX2 (Homo sapiens, UniProt P35548 130-214, F161Y) (P35548 130-214 F161Y): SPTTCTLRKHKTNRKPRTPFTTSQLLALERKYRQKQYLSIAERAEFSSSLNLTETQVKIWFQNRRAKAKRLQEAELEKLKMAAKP
Assay [14] concerns the target VAX1 (Homo sapiens, UniProt Q5SQQ9 86-172, T142I).
For assay [15], the target named is VAX1 (Homo sapiens, UniProt Q5SQQ9 86-172, K157R).
Sequence of VAX1 (Homo sapiens, UniProt Q5SQQ9 86-172, K157R) (Q5SQQ9 86-172 K157R): as the sequence (Q5SQQ9 86-172) above, with K72R counted along it
Assay [16] has as its target T1, NKX2-6 (Homo sapiens, UniProt A6NCS4 118-204, R150C).
T1 sequence: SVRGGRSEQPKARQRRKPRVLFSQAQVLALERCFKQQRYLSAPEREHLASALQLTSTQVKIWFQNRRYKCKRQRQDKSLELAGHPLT

For assay [17], the target named is T2, NKX2-6 (Homo sapiens, UniProt A6NCS4 118-204).
T2 sequence: T1 sequence with C33R

For assay [18], the target named is T3, NKX2-6 (Homo sapiens, UniProt A6NCS4 118-204, F151L).
T3 sequence: T1 sequence with C33R, F34L

The target in assay [19] is NKX3-2 (Homo sapiens, UniProt P78367 192-278, P234S).
Sequence of NKX3-2 (Homo sapiens, UniProt P78367 192-278, P234S) (P78367 192-278 P234S): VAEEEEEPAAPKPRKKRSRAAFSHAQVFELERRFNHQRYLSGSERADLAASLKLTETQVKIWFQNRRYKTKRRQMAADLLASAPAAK
Assay [20] has as its target NKX3-2 (Homo sapiens, UniProt P78367 192-278).
A further assay deals with T4, NKX2-4 (Homo sapiens, UniProt Q9H2Z4 175-261, R246Q).
T4 sequence: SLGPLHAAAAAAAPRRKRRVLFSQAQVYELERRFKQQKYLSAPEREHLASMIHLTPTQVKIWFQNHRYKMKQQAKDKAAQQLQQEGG

Where a chain is given by its changes, count along the chain named.

Sequence of NKX3-2 (Homo sapiens, UniProt P78367 192-278) (P78367 192-278): as the sequence (P78367 192-278 P234S) above, with S43P counted along it
Sequence of NKX2-5 (Homo sapiens, UniProt P52952 125-210, R139K) (P52952 125-210 R139K): as the sequence (P52952 125-210) above, with R15K counted along it
Sequence of HOXA2 (Homo sapiens, UniProt O43364 129-215, R185T) (O43364 129-215 R185T): as the sequence (O43364 129-215) above, with R57T counted along it
Sequence of HOXA2 (Homo sapiens, UniProt O43364 129-215, Y150S) (O43364 129-215 Y150S): as the sequence (O43364 129-215) above, with Y22S counted along it
Sequence of HOXA2 (Homo sapiens, UniProt O43364 129-215, R185K) (O43364 129-215 R185K): as the sequence (O43364 129-215) above, with R57K counted along it
Sequence of HOXD13 (Homo sapiens, UniProt P35453 263-343, T313A) (P35453 263-343 T313A): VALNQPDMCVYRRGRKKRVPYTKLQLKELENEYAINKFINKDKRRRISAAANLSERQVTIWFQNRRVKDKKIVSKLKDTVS
Sequence of HOXD13 (Homo sapiens, UniProt P35453 263-343, T313R) (P35453 263-343 T313R): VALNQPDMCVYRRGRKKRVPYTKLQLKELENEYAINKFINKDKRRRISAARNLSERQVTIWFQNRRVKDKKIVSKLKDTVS
Sequence of VAX1 (Homo sapiens, UniProt Q5SQQ9 86-172, T142I) (Q5SQQ9 86-172 T142I): as the sequence (Q5SQQ9 86-172) above, with T57I counted along it

In the case of CCGAGGTC, the binding signal in the assay with NKX2-5 [1] is 8.47 upbm affinity estimate (log intensity, higher = more binding, comparable within an allelic series); in the assay with HOXA2 [2] it was 6.93 upbm affinity estimate (log intensity, higher = more binding, comparable within an allelic series); with HOXA2 [3], 10.2 upbm affinity estimate (log intensity, higher = more binding, comparable within an allelic series); with HOXA2 [4], 10.4 upbm affinity estimate (log intensity, higher = more binding, comparable within an allelic series); in the assay with HOXA2 [5] it was 7.18 upbm affinity estimate (log intensity, higher = more binding, comparable within an allelic series); in the assay with NKX2-5 [6], 8.66 upbm affinity estimate (log intensity, higher = more binding, comparable within an allelic series).

For the sequence CCCTGGCC, the binding signal was 8.8 upbm affinity estimate (log intensity, higher = more binding, comparable within an allelic series) in the assay with NKX2-5 [1]; 6.94 upbm affinity estimate (log intensity, higher = more binding, comparable within an allelic series) in the assay with HOXA2 [2]; 9.39 upbm affinity estimate (log intensity, higher = more binding, comparable within an allelic series) in the assay with MSX2 [7]; 9.22 upbm affinity estimate (log intensity, higher = more binding, comparable within an allelic series) in the assay with HOXD13 [8]; 10.1 upbm affinity estimate (log intensity, higher = more binding, comparable within an allelic series) in the assay with HOXA2 [3]; 9.28 upbm affinity estimate (log intensity, higher = more binding, comparable within an allelic series) in the assay with HOXD13 [9]. Moreover, the binding signal was 9.37 upbm affinity estimate (log intensity, higher = more binding, comparable within an allelic series) with MSX2 [10]; 6.64 upbm affinity estimate (log intensity, higher = more binding, comparable within an allelic series) with VAX1 [11]; 9.38 upbm affinity estimate (log intensity, higher = more binding, comparable within an allelic series) in the assay with HOXD13 [12]; 9.41 upbm affinity estimate (log intensity, higher = more binding, comparable within an allelic series) with MSX2 [13]; 6.9 upbm affinity estimate (log intensity, higher = more binding, comparable within an allelic series) in the assay with VAX1 [14]; 10.4 upbm affinity estimate (log intensity, higher = more binding, comparable within an allelic series) with HOXA2 [4]. The binding signal with HOXA2 [5] was 6.83 upbm affinity estimate (log intensity, higher = more binding, comparable within an allelic series); in the assay with VAX1 [15], 6.7 upbm affinity estimate (log intensity, higher = more binding, comparable within an allelic series); with NKX2-5 [6] it was 8.75 upbm affinity estimate (log intensity, higher = more binding, comparable within an allelic series).

On to CTAAGTGC, for which the binding signal in the assay with NKX2-5 [1] is 12.8 upbm affinity estimate (log intensity, higher = more binding, comparable within an allelic series); with NKX2-6 [16] it was 11.8 upbm affinity estimate (log intensity, higher = more binding, comparable within an allelic series); with NKX2-6 [17], 13.7 upbm affinity estimate (log intensity, higher = more binding, comparable within an allelic series); with NKX2-6 [18], 11 upbm affinity estimate (log intensity, higher = more binding, comparable within an allelic series); in the assay with NKX3-2 [19] it was 13 upbm affinity estimate (log intensity, higher = more binding, comparable within an allelic series); in the assay with NKX2-5 [6] it was 12.7 upbm affinity estimate (log intensity, higher = more binding, comparable within an allelic series). The binding signal in the assay with NKX3-2 [20] was 13 upbm affinity estimate (log intensity, higher = more binding, comparable within an allelic series).

Consider CTGGCCGA, for which the binding signal was 8.94 upbm affinity estimate (log intensity, higher = more binding, comparable within an allelic series) in the assay with NKX2-5 [1]; 9.45 upbm affinity estimate (log intensity, higher = more binding, comparable within an allelic series) with NKX2-6 [16]; 8.74 upbm affinity estimate (log intensity, higher = more binding, comparable within an allelic series) in the assay with NKX2-5 [6].

For the sequence AAGTGGGC, the binding signal was 12.4 upbm affinity estimate (log intensity, higher = more binding, comparable within an allelic series) with NKX2-5 [1]; 11.5 upbm affinity estimate (log intensity, higher = more binding, comparable within an allelic series) with NKX2-6 [16]; 12.8 upbm affinity estimate (log intensity, higher = more binding, comparable within an allelic series) with NKX3-2 [19]; 12.3 upbm affinity estimate (log intensity, higher = more binding, comparable within an allelic series) in the assay with NKX2-5 [6]; 12.9 upbm affinity estimate (log intensity, higher = more binding, comparable within an allelic series) in the assay with NKX3-2 [20].

Take AGCACTTG: the binding signal with NKX2-5 [1] was 12.4 upbm affinity estimate (log intensity, higher = more binding, comparable within an allelic series); with NKX2-6 [16], 11.6 upbm affinity estimate (log intensity, higher = more binding, comparable within an allelic series); with NKX2-4 it was 13 upbm affinity estimate (log intensity, higher = more binding, comparable within an allelic series); in the assay with NKX2-6 [18], 10.6 upbm affinity estimate (log intensity, higher = more binding, comparable within an allelic series); in the assay with NKX2-5 [6], 12.3 upbm affinity estimate (log intensity, higher = more binding, comparable within an allelic series).

For ACACTTAG, the binding signal with NKX2-5 [1] was 12.6 upbm affinity estimate (log intensity, higher = more binding, comparable within an allelic series); with NKX2-6 [16] it was 11.7 upbm affinity estimate (log intensity, higher = more binding, comparable within an allelic series); with NKX2-6 [17], 13.5 upbm affinity estimate (log intensity, higher = more binding, comparable within an allelic series); with NKX2-6 [18] it was 11 upbm affinity estimate (log intensity, higher = more binding, comparable within an allelic series); with NKX3-2 [19] it was 12.8 upbm affinity estimate (log intensity, higher = more binding, comparable within an allelic series); with NKX2-5 [6], 12.5 upbm affinity estimate (log intensity, higher = more binding, comparable within an allelic series). Also, the binding signal with NKX3-2 [20] was 12.8 upbm affinity estimate (log intensity, higher = more binding, comparable within an allelic series).

Turning to CGTTCCGC, the binding signal with NKX2-5 [1] was 8.99 upbm affinity estimate (log intensity, higher = more binding, comparable within an allelic series); with NKX2-6 [17], 9.44 upbm affinity estimate (log intensity, higher = more binding, comparable within an allelic series); in the assay with NKX2-6 [18], 9.27 upbm affinity estimate (log intensity, higher = more binding, comparable within an allelic series); in the assay with NKX2-5 [6], 8.75 upbm affinity estimate (log intensity, higher = more binding, comparable within an allelic series).

As to GTCCCAGA, the binding signal in the assay with NKX2-5 [1] was 8.89 upbm affinity estimate (log intensity, higher = more binding, comparable within an allelic series); with NKX2-6 [17], 9.24 upbm affinity estimate (log intensity, higher = more binding, comparable within an allelic series); with NKX2-6 [18], 9.41 upbm affinity estimate (log intensity, higher = more binding, comparable within an allelic series); with NKX2-5 [6], 8.98 upbm affinity estimate (log intensity, higher = more binding, comparable within an allelic series).

AGCCCAGG: the binding signal with NKX2-5 [1] was 8.68 upbm affinity estimate (log intensity, higher = more binding, comparable within an allelic series); with MSX2 [7], 9.6 upbm affinity estimate (log intensity, higher = more binding, comparable within an allelic series); with MSX2 [10], 9.67 upbm affinity estimate (log intensity, higher = more binding, comparable within an allelic series); in the assay with MSX2 [13], 9.66 upbm affinity estimate (log intensity, higher = more binding, comparable within an allelic series); in the assay with NKX3-2 [19], 10.1 upbm affinity estimate (log intensity, higher = more binding, comparable within an allelic series); with NKX2-5 [6] it was 8.63 upbm affinity estimate (log intensity, higher = more binding, comparable within an allelic series). In addition, in the assay with NKX3-2 [20], the binding signal is 10.1 upbm affinity estimate (log intensity, higher = more binding, comparable within an allelic series).

On to GAAGTGGA, for which the binding signal with NKX2-5 [1] was 11.7 upbm affinity estimate (log intensity, higher = more binding, comparable within an allelic series); with NKX2-6 [16], 11.3 upbm affinity estimate (log intensity, higher = more binding, comparable within an allelic series); with NKX3-2 [19], 12.5 upbm affinity estimate (log intensity, higher = more binding, comparable within an allelic series); with NKX2-5 [6] it was 11.8 upbm affinity estimate (log intensity, higher = more binding, comparable within an allelic series); with NKX3-2 [20], 12.6 upbm affinity estimate (log intensity, higher = more binding, comparable within an allelic series).
